{"source": "PubChem BioAssay (Tox21)", "note": "Calls of active or inactive are those of the source. The call rests on the fitted dose curve; in most records, active means well fitted curve in the direction sought with a large enough effect in the repeat runs; inconclusive means weak or mixed curves; inactive means flat fitted curve, though single readings scatter.", "data": [{"assay": "qHTS assay to test for compound auto fluorescence at 535 nm (green) in HepG2 cells (AID 720675)", "details": "green autofluorescence 485/535 nm, 1 h; series mostly up to 91.3 µM", "source_text": "National Center for Advancing Translational Sciences [NCATS]\nNIH Chemical Genomics Center [NCGC]\nU.S. Environmental Protection Agency [EPA]\nNational Institutes of Environmental Health Sciences [NIEHS]\nNational Toxicology Program [NTP]\nU.S. Food and Drug Administration [FDA]\nCompound auto fluorescence often interferes with screening of the compound library against various biological targets and signaling pathways. Some of these compounds may have fluorophoric properties. Such properties may interfere with the assay outputs resulting in false positives and/or negatives. To decrease such complications and ensure the compound activities are relevant in terms of biological response, the Tox21 10K compound library was screened for auto fluorescence.\nFrom the fluorophores used as reporter signals in our screening assays, the auto fluorescence equivalencies of compounds against three fluorophores have been evaluated: Triamterene, Fluorescein and Rose Bengal sodium for blue, green and red fluorescence, respectively. The fluorescence intensities were measured using Excitation/Emission wavelengths at 405/460nm, 485/535nm and 540/590nm for blue, green and red labels, respectively. This assay includes the green fluorescence data.\nTox21 Assay Protocol Summary:\n2,000 HepG2 cells in 5 uL of culture medium (MEM containing 10% FBS) per well were dispensed into black wall/clear bottom 1536-well plates using a Multidrop Combi Dispenser (ThermoFisher Scientific, Waltham, MA). The assay plates were incubated overnight at 37 C to allow cell attachment to the well bottom, followed by the transfer of 23 nL compound or DMSO vehicle by a pintool work station (Kalypsys , San Diego, CA). After the assay plates were incubated for 1 hr at 37 C and 5% CO2, fluorescence intensities in the assay plates were measured by an Envision (PerkinElmer, Shelton, CT) plate reader using three labels for measuring blue, green and red fluorescence at […] 460, 535 and 590 nm respectively.", "values": [{"smiles": "NCC(O)c1ccc(O)cc1", "note": "(stereo not given)", "outcome": "inactive"}, {"smiles": "C1CC2OC2CC1C1CO1", "note": "(stereo not given)", "outcome": "inactive"}, {"smiles": "CCCCN(CC)C(=O)SCCC", "outcome": "inactive"}, {"smiles": "CCC[CH2][Sn]([Cl])([Cl])[Cl]", "outcome": "inactive"}, {"smiles": "C[C@]12CC[C@H]3[C@@H](CC[C@@]45O[C@@H]4C(O)=C(C#N)C[C@]35C)[C@@H]1CC[C@@H]2O", "outcome": "inactive"}, {"smiles": "CCCN(CCC)c1c([N+](=O)[O-])cc(C(F)(F)F)cc1[N+](=O)[O-]", "outcome": "inactive"}, {"smiles": "O=S(=O)(c1ccc(Cl)cc1)c1cc(Cl)c(Cl)cc1Cl", "outcome": "inactive"}, {"smiles": "O=[N+]([O-])c1ccc([As](=O)(O)O)cc1", "outcome": "inactive"}, {"smiles": "CCCCCCCCCCCC#N", "outcome": "inactive"}, {"smiles": "CC1C=[C-]C=C1.[C-]#[O+].[C-]#[O+].[C-]#[O+].[Mn]", "outcome": "inactive"}, {"smiles": "Nc1ccc(Br)cc1", "outcome": "inactive"}, {"smiles": "Cc1ccc(N)cc1N", "outcome": "inactive"}, {"smiles": "CON(C)C(=O)Nc1ccc(Cl)c(Cl)c1", "outcome": "inactive"}, {"smiles": "CCCCCCCCCl", "outcome": "inactive"}, {"smiles": "CNC(=O)Oc1ccccc1OC(C)C", "outcome": "inactive"}, {"smiles": "CC(C)OC(=O)Nc1cccc(Cl)c1", "outcome": "inactive"}, {"smiles": "O=[N+]([O-])c1ccc(Oc2ccc(Cl)cc2Cl)cc1", "outcome": "inactive"}, {"smiles": "Clc1cccc(Cl)c1Cl", "outcome": "inactive"}, {"smiles": "O=c1n(Cl)c(=O)n(Cl)c(=O)n1Cl", "outcome": "inactive"}, {"smiles": "CN1C(=O)CN=C(c2ccccc2)c2cc(Cl)ccc21", "outcome": "inactive"}, {"smiles": "Oc1ccccc1Cl", "outcome": "inactive"}, {"smiles": "OC(O)C(Cl)(Cl)Cl", "outcome": "inactive"}, {"smiles": "CCC[N+](=O)[O-]", "outcome": "inactive"}, {"smiles": "O=c1[nH]c(=O)[nH]c(=O)[nH]1", "outcome": "inactive"}, {"smiles": "CCOP(OCC)OCC", "outcome": "inactive"}, {"smiles": "COCCl", "outcome": "inactive"}, {"smiles": "c1ccc2c(c1)oc1ccccc12", "outcome": "inactive"}, {"smiles": "CCCCOC(=O)c1ccccc1C(=O)OCCCC", "outcome": "inactive"}, {"smiles": "Clc1ccc(Cl)cc1", "outcome": "inactive"}, {"smiles": "COC(=O)c1ccccc1C(=O)OC", "outcome": "inactive"}, {"smiles": "COP(N)(=O)SC", "note": "(stereo not given)", "outcome": "inactive"}, {"smiles": "COC(=O)c1ccccc1N", "outcome": "inactive"}, {"smiles": "CC(C)C#N", "outcome": "inactive"}, {"smiles": "Nc1c(Cl)c(Cl)nc(C(=O)O)c1Cl", "outcome": "inactive"}, {"smiles": "C#CCN(C)[C@H](C)Cc1ccccc1", "outcome": "inactive"}, {"smiles": "O=C(NC(=O)c1c(F)cccc1F)Nc1cc(Cl)c(OC(F)(F)C(F)C(F)(F)F)cc1Cl", "note": "(stereo not given)", "outcome": "inactive"}, {"smiles": "CC(Oc1ccc(Cl)cc1Cl)C(=O)O", "note": "(stereo not given)", "outcome": "inactive"}, {"smiles": "c1ccc(-c2ccccc2)cc1", "outcome": "inactive"}, {"smiles": "Clc1ccccc1Cl", "outcome": "inactive"}, {"smiles": "CCOC(=O)c1ccccc1C(=O)OCC", "outcome": "inactive"}]}]}
